Our source for the outcome values is PubChem BioAssay (EPA / NIEHS).

Read-out in the test: Pselectin, SELP (gene 6403)
Kind of test: BSK_4H_Pselectin: BioMAP Diversity Plus: 4H Assay for Pselectin Biomarker Activity (AID 2283026). Conditions: primary human endothelial cells (HUVEC); actives raise or lower the signal. The method in brief:
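ELISA read-out of P-selectin on human umbilical vein endothelium after 24 h of dosing. Values derive from bidirectional fitting relative to DMSO. Parallel SRB protein staining flagged overt cytotoxicity.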

Calls of active or inactive are those of the source. Rule for the calls: active = hit-call score of the fitted dose curve at least 0.9, where 1 is the maximum; inactive = score below 0.9.

Consider `OCCCCO`, for which the result was inactive.
